This passage reports Potency, viability change, negative = cytotoxic and activity change, negative = cytotoxicity results from PubChem BioAssay (Tox21).

Inconclusive results are not listed. Unmarked numbers belong to inactive results. Active and inactive are the calls of the source. Calls follow the shape of the dose curve; as a rule, active = well fitted cell-killing curve with a large enough effect in the repeat runs; inconclusive = weak or mixed curves, or effect the other way; inactive = flat fitted curve, though single readings scatter.

The nature of experiment [1]: cAMP Responsive Elements (CRE) small molecule antagonists, cell-based qHTS assay: qHTS cell viability counter screen (AID 2060913). Also: nearly all actives have a fitted effect of over 40% in size. In outline:
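Viability of NKH477-stimulated (0.25 uM final) CRE-bla HEK293T cells is measured by CellTiter-Glo luminescence following 3 hrs compound exposure at 37 C.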
(Quantitative high-throughput screening tests each substance at several concentrations.)

Experiment [2] in a line: cAMP Responsive Elements (CRE) small molecule agonists, cell-based qHTS assay: qHTS cell viability counter screen (AID 2060914).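 Also: viability read after 3 h of compound exposure; nearly all actives have a fitted effect of over 50% in size.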 In outline: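 CRE-bla HEK 293T cells, plated 18 h at 37 °C, were exposed to compounds for 3 h at 37 °C/5% CO2. Viability was then measured in the same wells by CellTiter-Glo luminescence after 30 min at room temperature.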
% is scaled to controls: 0 for no effect and ±100 for the full control effect; potency is read from the fitted curve at half-maximal effect.

With `O=C1OC(c2ccc(O)cc2)(c2ccc(O)cc2)c2ccccc21`, the Potency result in experiment [1] and in experiment [2] was “inactive” in each case.

For the molecule `O=C1c2ccccc2C(=O)N1CCl`, the Potency entry in experiment [1] and in experiment [2] was “inactive” in each case.

For `C=CC(C)CCCC(C)(C)O` (stereo unspecified), the Potency result in experiment [1] and in experiment [2] was “inactive” in each case.

Take `CC(=O)OC(C)(C)Cc1ccccc1`: the Potency result in experiment [1] and in experiment [2] was “inactive” in each case.

In the case of `OCC1(CO)COCOC1`, the Potency entry in experiment [1] and in experiment [2] was “inactive” throughout.

Regarding `O=C(O)CN(CCOCCOCCN(CC(=O)O)CC(=O)O)CC(=O)O`, the viability change, negative = cytotoxic in experiment [1] was -0.164% [at 0.349 µM]. The activity change, negative = cytotoxicity in experiment [2] was -3.94% [at 0.349 µM].

Consider `C=CCCCCCCCCC(=O)O`, for which the Potency entry in experiment [1] and in experiment [2] was “inactive” each time.

Consider `OC[C@H]1O[C@@H]2O[C@H]3[C@H](O)[C@@H](O)[C@@H](O[C@H]4[C@H](O)[C@@H](O)[C@@H](O[C@H]5[C@H](O)[C@@H](O)[C@@H](O[C@H]6[C@H](O)[C@@H](O)[C@@H](O[C@H]7[C@H](O)[C@@H](O)[C@@H](O[C@H]8[C@H](O)[C@@H](O)[C@@H](O[C@H]9[C@H](O)[C@@H](O)[C@@H](O[C@H]1[C@H](O)[C@H]2O)O[C@@H]9CO)O[C@@H]8CO)O[C@@H]7CO)O[C@@H]6CO)O[C@@H]5CO)O[C@@H]4CO)O[C@@H]3CO`, for which the Potency result in experiment [1] and in experiment [2] was “inactive” each time.

As to `CCOCCOCCO`, the Potency entry in experiment [1] and in experiment [2] was “inactive” throughout.

As for `CCOC(=O)C1OC1c1ccccc1` (stereo unspecified), the Potency result in experiment [1] and in experiment [2] was “inactive” in each case.

For the molecule `C1COCCN1`, the Potency entry in experiment [1] and in experiment [2] was “inactive” in each case.

As for `O=c1cc(-c2ccccc2)oc2ccccc12`, the Potency entry in experiment [1] and in experiment [2] was “inactive” in each case.

On to `C=CC(=O)OCCC(=O)O`, for which the Potency entry in experiment [1] and in experiment [2] was “inactive” in each case.

For `Cc1ccc(C#N)cc1`, the Potency result in experiment [1] and in experiment [2] was “inactive” throughout.

Turning to `CCCCCCC=O`, the Potency entry in experiment [1] and in experiment [2] was “inactive” in each case.

Regarding `CCCCC1(COC(=O)CCC(=O)O)C(=O)N(c2ccccc2)N(c2ccccc2)C1=O`, the Potency result in experiment [1] and in experiment [2] was “inactive” each time.

`CCCCCC=CCC=CCCCCCCCC(=O)OCC`: the Potency result in experiment [1] and in experiment [2] was “inactive” throughout.

`CCCCCCC1CCC(=O)O1` (stereo unspecified): the Potency result in experiment [1] and in experiment [2] was “inactive” each time.

Consider `CCCOCCC`, for which the Potency result in experiment [1] and in experiment [2] was “inactive” throughout.

`COc1cc(Cl)c(OC)cc1N`: the Potency result in experiment [1] and in experiment [2] was “inactive” throughout.

With `C=CC(=O)OCCN(CC)CC`, the Potency result in experiment [1] and in experiment [2] was “inactive” each time.

On to `OCC1CC=CCC1` (stereo unspecified), for which the Potency result in experiment [1] and in experiment [2] was “inactive” throughout.

For `COC(C)COC(C)COC(C)CO` (stereo unspecified), the Potency result in experiment [1] and in experiment [2] was “inactive” throughout.

Take `C/C(=N\[Si](C)(C)C)O[Si](C)(C)C`: the Potency entry in experiment [1] and in experiment [2] was “inactive” throughout.

Turning to `C=CCCCCCCCCC=O`, the Potency entry in experiment [1] and in experiment [2] was “inactive” in each case.

Consider `C=CC(C)(O)CC/C=C(\C)CCC=C(C)C` (stereo unspecified), for which the Potency result in experiment [1] and in experiment [2] was “inactive” in each case.

Turning to `CC(=O)CC(=O)OC(C)(C)C`, the Potency result in experiment [1] and in experiment [2] was “inactive” in each case.

With `Cc1cc(C)c(O)c(C(C)(C)C)c1`, the Potency result in experiment [1] and in experiment [2] was “inactive” throughout.

Regarding `CN(C)CCC(c1ccccc1)c1ccccn1` (stereo unspecified), the Potency entry in experiment [1] and in experiment [2] was “inactive” in each case.

In the case of `CCC(=O)C1CC(C(C)C)CC=C1C` (stereo unspecified), the Potency entry in experiment [1] and in experiment [2] was “inactive” in each case.

With `CNc1ccc([N+](=O)[O-])cc1`, the Potency entry in experiment [1] and in experiment [2] was “inactive” each time.

Take `C=CCOCC(CO)(COCC=C)COCC=C`: the Potency result in experiment [1] and in experiment [2] was “inactive” throughout.

`CCOCOCC`: the Potency result in experiment [1] and in experiment [2] was “inactive” in each case.

In the case of `CC(O)CNCC(C)O` (stereo unspecified), the Potency entry in experiment [1] and in experiment [2] was “inactive” throughout.

As for `Cc1ccc(-c2cc(C(F)(F)F)nn2-c2ccc(S(N)(=O)=O)cc2)cc1`, the Potency result in experiment [1] and in experiment [2] was “inactive” each time.

With `O=C(O)/C=C/c1cnc[nH]1`, the Potency result in experiment [1] and in experiment [2] was “inactive” in each case.

On to `CCN(CC)CCNC(=O)COc1ccc(Cl)cc1`, for which the Potency result in experiment [1] and in experiment [2] was “inactive” each time.

Consider `CSc1cnccn1`, for which the Potency entry in experiment [1] and in experiment [2] was “inactive” in each case.

As to `CCCCCCCCCCCCN(CCO)CCO`, the Potency in experiment [1] and in experiment [2] was 60.9 µM (active) in each case.

`O=C(CCCN1CCN(c2ccccn2)CC1)c1ccc(F)cc1`: the Potency result in experiment [1] and in experiment [2] was “inactive” each time.

For `CN(Cc1ccc(C(C)(C)C)cc1)Cc1cccc2ccccc12`, the Potency result in experiment [1] and in experiment [2] was “inactive” each time.

Consider `OC[C@@H](O)[C@H](O)[C@@H](O)[C@@H](O)CO`, for which the Potency entry in experiment [1] and in experiment [2] was “inactive” each time.

Take `C/C=C1/C(=O)C[C@H]2[C@@H]3CCC4=CC(=O)CC[C@]4(C)[C@H]3CC[C@]12C`: the Potency result in experiment [1] and in experiment [2] was “inactive” throughout.

Regarding `O=C(NCCc1c[nH]c2ccccc12)c1cccnc1`, the Potency entry in experiment [1] and in experiment [2] was “inactive” each time.

On to `O=C(OC1C[C@H]2CC[C@@H](C1)[N+]21CCCC1)C(O)(c1ccccc1)c1ccccc1` (stereo partly specified), for which the Potency result in experiment [1] and in experiment [2] was “inactive” throughout.

As for `Cc1ccc2ccccc2c1[N+](=O)[O-]`, the Potency result in experiment [1] and in experiment [2] was “inactive” each time.

In the case of `C#C[C@]1(O)CC[C@H]2[C@@H]3CCc4cc(O)ccc4[C@H]3CC[C@@]21C`, the Potency entry in experiment [1] and in experiment [2] was “inactive” in each case.

As to `CCCCOCCOCCOCCOCCO`, the Potency entry in experiment [1] and in experiment [2] was “inactive” in each case.

Turning to `O=P(O)(O)C(O)(Cc1cccnc1)P(=O)(O)O`, the Potency entry in experiment [1] and in experiment [2] was “inactive” throughout.

On to `O=C(O)CC(O)C(=O)O` (stereo unspecified), for which the Potency result in experiment [1] and in experiment [2] was “inactive” each time.

Turning to `O=S1(=O)c2cccc3cccc(c23)N1CCCN1CCN(c2ccc(F)cc2)CC1`, the Potency entry in experiment [1] and in experiment [2] was “inactive” throughout.

With `COc1ccc(-c2cc(=S)ss2)cc1`, the Potency entry in experiment [1] and in experiment [2] was “inactive” throughout.

With `CN1CC(=O)NC1=N`, the Potency entry in experiment [1] and in experiment [2] was “inactive” each time.

With `COc1ccc(Cc2cnc(N)nc2N)cc1OC`, the Potency entry in experiment [1] and in experiment [2] was “inactive” each time.

As to `c1ccc2c(CC3=NCCN3)cccc2c1`, the Potency entry in experiment [1] and in experiment [2] was “inactive” each time.

For `CC/C=C\C#N`, the Potency result in experiment [1] and in experiment [2] was “inactive” in each case.

In the case of `CCCCOC(=O)C(C)CC` (stereo unspecified), the Potency result in experiment [1] and in experiment [2] was “inactive” in each case.

Take `C=CCOCC(O)CO` (stereo unspecified): the Potency entry in experiment [1] and in experiment [2] was “inactive” in each case.
